Assay outcomes from PubChem.
HCV inh = inhibitors of hepatitis C virus infection | AID 651820 | Potency, µM (highest dose often 41.8 µM), for inactives: at the top dose activity change, negative = inhibition, most hits filed as inhibitors | hit rate 3.4% among 340,000 | Huh7.5.1 HCVcc-Cre infection, luciferase reporter, 44 h; active means well fitted inhibition curve with a large enough effect; inconclusive means small, poorly fitted or top-dose-only effect, or another doubt; inactive means no such curve, though single readings can be large or run the other way; further: potency means the concentration at half of the fitted maximal effect
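1,000 cells/well; 4 h culture; + compound; + HCVcc-Cre (~0.5 moi); 44 h; luciferase substrate, RT 15 min; read 15 sec.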
Vaccinia Venus = vaccinia inhibition (Venus reporter). Vaccinia virus Venus reporter expression, fluorescence. Potency, µM (top dose mostly 36.5 µM), inactives show top-dose activity change, negative = inhibition, hits mostly inhibitors. hit rate 0.46% among 330,000. AID 720580; calls by dose curve; tested in A549 cells; further: potency means the concentration at half of the fitted maximal effect; nearly all actives have a fitted effect of over 30% in size
HCMV inh = blocks human cytomegalovirus replication. hit rate 4.5% among 410,000. HFF cells, HCMV-luciferase reporter, 72 h; stronger effect = lower value. activity change, negative = inhibition, % at 57.5 µM; in the data active means activity change below about -60%; inconclusive means no clear call, values can overlap the other calls; inactive means above about -39%
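Compounds were evaluated in HFFs infected with an HCMV luciferase reporter virus (MOI 1 PFU/cell). Luciferase in lysates collected 72 h post infection served as the replication measure.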
VACV mCherry inh = vaccinia inhibition (mCherry reporter). Potency, µM (top dose mostly 36.5 µM), without a hit: at the highest dose activity change, negative = inhibition, actives largely listed as inhibitors. Vaccinia virus mCherry reporter infection, fluorescence. AID 720579. hit rate 0.63% among 310,000; calls by dose curve; tested in A549 cells; further: potency means the concentration at half of the fitted maximal effect; nearly all actives have a fitted effect of over 35% in size
FMDV antiviral = antivirals against foot and mouth disease virus; FMDV antiviral cell-based qHTS; Potency, µM (titrated, usually from 57.9 µM), for inactives: top-dose activity change, negative = inhibition, hits mostly inhibitors; hit rate 1.2% among 410,000; calls by dose curve; tested in HEK293T cells; further: read-out not given here; potency means the concentration at half of the fitted maximal effect; nearly all actives have a fitted effect of over 45% in size
An asterisk follows results filed as active; i = inactive; ? = inconclusive; / = not tested or not shown; [ ] = another dose, or the depositor's remark. Shown are actives, neighbours in structure and some others; about 7.3% of the full set was active somewhere. On the % scale 0 is the no-effect control and ±100 the full control effect.

SMILES	HCV inh	Vaccinia Venus	HCMV inh	VACV mCherry inh	FMDV antiviral
COc1cnc(-c2ccccn2)nc1Oc1ccc(Cl)c2ccccc12	?	/	-100*	/	3.2µM*
CCC(C)Nc1nc(C)nc2c1oc1ccccc12 (centres undefined)	?	/	-34	/	?
O=C(NCCOC(=O)c1cccs1)c1cccnc1	19%	1%	-4	/	23%
CCOc1ccccc1CNC(=O)Cn1cc2c(n1)-c1c(oc(C(=O)N3CCCC3)c1C)CC2	/	-14%	?	-11%	?
COc1cccc(OCc2cc(C(=O)N3CCC(c4ccncc4)CC3)no2)c1	10µM*	-12%	-89*	-25%	-27%
C=CCn1c(N2CCN(c3ccc(OC)cc3)CC2)nc2c1c(=O)n(C)c(=O)n2C	?	-2%	-21	-4%	28µM*
COc1ccc(CN(C)Cc2nc(Cc3cccc(F)c3)no2)c2cccnc12	10µM*	?	-82*	?	10µM*
O=c1cc(C(F)(F)F)[nH]c2ccc(C(F)(F)F)cc12	?	?	-97*	-28%	?
Cc1ccc(C(=O)Nc2cccc([N+](=O)[O-])c2)cc1S(=O)(=O)Nc1ccc(C(=O)O)cc1	7%	0%	-20	-11%	13%
O=C(N/N=C/c1cc(Br)cc(Br)c1O)c1cccc(N2CCCC2=O)c1	?	-13%	-99*	-9%	2%
O=C(NC(=S)NNC(=O)c1cnccn1)c1ccc(F)cc1	14µM*	?	-25	?	4%
CCCOc1c(Br)cc(C(=O)OCC(=O)NC(=O)c2cccn2C)cc1OC	?	-5%	-9	i	-7%
CCOc1cc(N2CCOCC2)c(OCC)cc1NC(=O)COC(=O)CCOc1ccc(C(C)(C)C)cc1	12%	-12%	3	i	-5%
CCc1ccccc1N(C)S(=O)(=O)c1ccc(-c2cc(C)no2)s1	?	/	?	/	16%
Cc1[nH]c2ccccc2c1C(=O)CSc1nc2ncc(Cl)cc2[nH]1	0%	-18%	-62*	-7%	-15%
CN(C)c1ccc(C(=O)OCC(=O)NCCNC(=O)COC(=O)c2ccc(N(C)C)cc2)cc1	-21%	-10%	27	i	-11%
CCn1c(C(=O)NCc2ccccc2Br)cc2oc3ccccc3c21	/	23%	-71*	?	-1%
CCc1ccc(NC(=O)c2ccc3c(=O)n4c(nc3c2)CCCCC4)cc1	10µM*	-4%[7.34 µM]	-38	-6%[7.34 µM]	-33%
CCc1nn(C(C)C(=O)NC2CCCCCC2)c(=O)c2cc3occc3n12 (centres undefined)	10µM*	1%	?	-5%	23%
O=C(CSCc1ccc(F)cc1)Nc1ccc(N2CCOCC2)cc1N1CCOCC1	-12%	/	2	/	-11%
COc1cccc(NC(=O)CC(=O)Nc2ccc3nc4n(c(=O)c3c2)CCCCC4)c1	/	-9%	-72*	-9%	-10%
O=C(NC1CCCCC1)OC1CC2CC1[C@H]1CCCCN1C2=O (some centres undefined)	/	5%	21	11%	-24%
O=C1c2cccc3c([N+](=O)[O-])ccc(c23)C(=O)N1c1ccccn1	?	10%	-103*	i	?
CSc1ccc(CN(C)C(=O)C(Cc2ccccc2)NC(=O)c2ccccc2)cc1 (centres undefined)	/	-20%	-67*	-12%	13%
O=C(CN1CCC(C(=O)c2ccc(F)cc2)CC1)Nc1ccc(F)cc1	10µM*	?	-23	?	?
SMILES	HCV inh	Vaccinia Venus	HCMV inh	VACV mCherry inh	FMDV antiviral
Cc1csc(N/N=C/c2ccccc2F)n1	?	-7%	14	?	-5%
COc1cc(C(=O)NC(=S)Nc2ccccc2N2CCCC2)cc(OC)c1OC	11µM*	0%[7.34 µM]	?	i[7.34 µM]	-22%
Cc1ccc2nc(C3CCN(C(=O)NCc4ccccc4)CC3)[nH]c2c1	/	-13%	-88*	-24%	2%
CCCCCc1c(-c2ccccc2F)ncn1CCc1ccccc1OC	/	-3%	?	-7%	32µM*
Cc1ccc(NC(=O)O/N=C/c2c(C)nn(C(C)(C)C)c2C)cc1Cl	-10%	-12%	-86*	i	0.013µM*
COc1ccc(C2C=C(C)Nc3ncnn32)cc1 (centres undefined)	2%	/	27	/	24%
CC(=O)c1cn(C)c(=O)c2ccccc12	14%	/	53	/	4%
Cc1cc(C)c2nc(N3CCC(C(=O)NCC4CCCO4)CC3)sc2c1 (centres undefined)	?	-1%[7.34 µM]	51	-5%[7.34 µM]	-16%
O=C(CCCCCn1c(=S)[nH]c2ccc(N3CCOCC3)cc2c1=O)NCc1cccc(Cl)c1	?	0%	-71*	1%	-1%
CC(=O)N1c2ccc(S(=O)(=O)N3CCC(C(=O)Nc4cccc(Cl)c4)CC3)cc2CC1C (centres undefined)	?	/	-88*	/	?
COc1ccc(-c2csc(-c3cccnc3)n2)cc1C	?	/	-103*	/	27%
COCCOC(=O)C1=C(C)NC(SCC(=O)NC(C)(C)C)=C(C#N)C1c1ccco1 (centres undefined)	-10%	-16%	-32	18%	10%
CC(C)Nc1nc(NCCOc2ccccc2Cl)c2sc(-c3ccccc3)cc2n1	/	-27%	-101*	?	?
COC(=O)[C@H](C)N(Cc1ccc(Cl)c(Cl)c1)S(=O)(=O)CCN1CCN(c2ccccc2)CC1	?	?	-12	14µM*	?
CC(C)c1ccc(C(=O)Nc2ccc(N3CCOCC3)cc2)cc1	?	?	-66*	?	-19%
CC(C)Cn1c(=O)c2c(nc3n2CCCN3CCc2ccccc2)n(C)c1=O	10µM*	?	11	/	?
CC(=O)c1sc(NC(=O)C=C(C)C)nc1C	10%	/	-69*	/	47%
COc1ccccc1CCN1CCCC(CN(C)C(=O)c2ccoc2)C1 (centres undefined)	-4%	/	?	/	15%
COc1cccc2cc(C(=O)OCC(=O)NC3CCCC(C)C3C)c(=O)oc12 (centres undefined)	?	-3%	-61*	-2%	21%
CC(C)CN1CC[C@@]2(CCCN(C(=O)Oc3ccccc3)C2)C1	/	/	/	/	-5%
CCCCCCn1c(=O)n2n(c1=O)[C@@H]1CN(S(=O)(=O)c3ccc(C)cc3)C[C@]1(O)[C@@H](OC(=O)NCc1ccc(OC)c(OC)c1)C2	/	?	-10	-8%	?
CCOC(=O)c1c(NC(=O)CN2CCN(S(=O)(=O)c3cc(Cl)ccc3Cl)CC2)sc(C(=O)N(C)C)c1C	11µM*	/	-90*	/	?
Cc1ccc(-c2noc(CCC(=O)Nc3ccccc3C)n2)cc1	?	/	-6	/	12%
Cc1c(C=C2C(=O)c3ccccc3C2=O)cc(C#N)n1C	5%	/	/	/	-18%
CCc1cccc2c(C(O)c3c[nH]c4ccccc34)c[nH]c12 (centres undefined)	/	58%	/	-6%	/
COc1ccc(Cc2nc3ccc(C(=O)N(C)Cc4nccs4)cc3o2)cc1OC	?	/	-65*	/	0%
COc1ccc(C(=O)NCCCN2CCOCC2)cc1OC	26%	/	35	/	-6%
CCC1=Nc2cc(C(=O)NCCc3ccccc3)ccc2Sc2ccc(Cl)cc21	/	-28%	4	-25%	-2%
COc1ccccc1NC(=O)c1ccc(-n2ccnc2)c([N+](=O)[O-])c1	-28%	-2%	15	-11%	-13%
